Drawing on PubChem BioAssay (EPA / NIEHS), this text covers outcome for 39 compounds.

SMILES strings stand for the structures. The source made the active and inactive calls. The calls were made as follows: active = hit-call score of the fitted dose curve at least 0.9, where 1 is the maximum; inactive = score below 0.9.

This test is described as follows: ATG_M_61_CIS: Attagene CIS-FACTORIAL HepG2 Assay for M61 Transcription Factor (Internal Marker) (AID 2282937). The note with it: HepG2 Attagene CIS-FACTORIAL M61 internal marker reporter; actives raise or lower the signal. Put shortly:
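Using transiently transfected HepG2 liver cells, reporter transcript levels were assessed 24 h post-dosing by RT-PCR and capillary electrophoresis. Changes in either direction were fitted relative to DMSO controls.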
As to `CCCCCCCCCCBr`, the outcome was inactive.
Take `N#CCCC(Br)(C#N)CBr` (centres undefined): the call was inactive.
As for `O=C(NC(=O)c1c(F)cccc1F)Nc1cc(Cl)c(Oc2ncc(C(F)(F)F)cc2Cl)c(Cl)c1`, the compound was called inactive.
As for `C=C(C)[C@@H]1CC=C(C=O)CC1`, the compound was classed as inactive.
As to `Cc1cc(SCc2sc(-c3ccc(C(F)(F)F)c(F)c3)nc2C)ccc1OCC(=O)O`, the compound was called inactive.
For the compound `ClCc1ccccc1CCl`, the compound was classed as inactive.
For the compound `N#Cc1ccc(Cl)cc1`, the compound was classed as inactive.
In the case of `C[N+](C)(C)Cc1ccccc1` it was “inactive”; in that of `O=C1C=CC(=O)c2ccccc21`, “inactive”; in that of `CC(O)(CS(=O)(=O)c1ccc(F)cc1)C(=O)Nc1ccc(C#N)c(C(F)(F)F)c1` (centres undefined), “inactive”.
Regarding `CCOC(=O)CC(=O)CCl`, the compound was classed as inactive.
In the case of `O=C(NC(=O)c1c(F)cccc1F)Nc1cc(Cl)c(OC(F)(F)C(F)C(F)(F)F)cc1Cl` (centres undefined) it was “inactive”; in that of `C=CC(=O)NC(C)(C)CC(C)=O`, “inactive”.
In the case of `CC(C)CP(=S)(S)CC(C)C` it was “inactive”; in that of `Cc1cc(C(F)(C(F)(F)F)C(F)(F)F)ccc1NC(=O)c1cccc(I)c1C(=O)NC(C)(C)CS(C)(=O)=O`, “inactive”.
Regarding `O=S1OC[C@@H]2[C@H](CO1)[C@]1(Cl)C(Cl)=C(Cl)[C@@]2(Cl)C1(Cl)Cl` (some centres undefined), the call was inactive.
In the case of `CC1(C)[C@H](/C=C2\CCSC2=O)[C@@H]1C(=O)OCc1coc(Cc2ccccc2)c1` it was “inactive”; in that of `CNC(=O)CSP(=O)(OC)OC`, “inactive”; in that of `c1csc(-c2ccc(-c3cccs3)s2)c1`, “inactive”.
In the case of `C1CCC(C2CCCCC2)CC1`, the call was inactive.
As for `NC(=O)c1ccc(N)nc1`, the entry is “inactive”.
In the case of `CC(F)(F)CC(F)(F)F`, the call was inactive.
As for `C=CC(=O)[O][Sn]([CH2]CCC)([CH2]CCC)[CH2]CCC`, the entry is “inactive”.
On to `O=S(=O)(C(Cl)(Cl)Cl)C(Cl)(Cl)Cl`, for which the outcome was inactive.
Take `COC(=O)c1cc(Oc2ccc(Cl)cc2Cl)ccc1[N+](=O)[O-]`: the call was inactive.
Take `CC(C)(c1ccc(O)c(-c2ccccc2)c1)c1ccc(O)c(-c2ccccc2)c1`: the call was inactive.
As for `Clc1cc(C(Cl)(Cl)Cl)cnc1Cl`, the entry is “inactive”.
In the case of `CCOC(=O)OC1=C(c2cc(C)ccc2C)C(=O)NC12CCC(OC)CC2` (centres undefined) it was “inactive”.
On to `CCCSP(=S)(OCC)Oc1ccc(SC)cc1` (centres undefined), for which the result was inactive.
As for `CN(C1CCCCC1)C1CCCCC1`, the entry is “inactive”.
As for `ClCCN1CCOCC1`, the entry is “inactive”; as for `FC(F)OCC(F)(F)C(F)(F)F`, “inactive”; as for `N#Cc1ccccc1N`, “inactive”.
For the compound `[F][Sn]([c]1ccccc1)([c]1ccccc1)[c]1ccccc1`, the call was inactive.
In the case of `C[As+](C)(C)CC(=O)[O-]` it was “inactive”.
In the case of `O=C(Nc1ccc(Br)cc1)c1cc(Br)cc(Br)c1O` it was “inactive”; in that of `O=[N+]([O-])c1ccc(Cl)c([N+](=O)[O-])c1`, “inactive”; in that of `CC(=Cc1ccccc1)[N+](=O)[O-]`, “inactive”.
For the compound `CCOc1ccc(N)cc1`, the compound was classed as inactive.
